From ChEMBL document CHEMBL3988442, “University of Dundee, Small-Polar-MMV Screening Library” (2021)
The campaign covered roughly 48,000 compounds. About 13,000 (27%) showed an effect of 50% or more. The list shows a part of the results.

system: Wolbachia pipientis; experiment: Anti-Wolbachia Cell-Based Screen; type: functional; parameters: scale not given: in the data most compounds retested in dose-response had high values; settings: 5 µM

Row | Structure (SMILES) | Percent Effect [%]
1 | Cc1noc(C)c1CN1CCN(C)c2ncccc2C1.O=C(O)C(F)(F)F.O=C(O)C(F)(F)F | -16.26
2 | COCCN1CCN(Cc2ccco2)Cc2ccc(C)nc21.O=C(O)C(F)(F)F.O=C(O)C(F)(F)F | -4.487
3 | COc1ccc(C(=O)C2CCCN(CCCn3cccn3)C2)c(OC)c1 (stereo unspecified) | -1.04
4 | CNC(=O)[C@H]1C[C@H]2OCC[C@H]2N(CC2CC2)C1.O=C(O)C(F)(F)F | -3.474
5 | CCS(=O)(=O)N1CCC2(C1)C(=O)N(C)CCN2Cc1ccncc1.O=C(O)C(F)(F)F.O=C(O)C(F)(F)F (stereo unspecified) | -0.1551
6 | Cc1ncc2c(c1C(=O)O)CCN(c1ncc(F)cn1)C2.O=C(O)C(F)(F)F | -15.02
7 | O=C(O)C(F)(F)F.O=C(O)C(F)(F)F.c1ccc(COC[C@H]2CC[C@H]3[C@H](CCN3Cc3cccs3)O2)nc1 | 0.5679
8 | CN(C)[C@@H]1CN(C(=O)Cc2ccsc2)[C@@H]2CCCO[C@H]12.O=C(O)C(F)(F)F | 105.5
9 | Cc1c(C(=O)O)nnn1Cc1cccc(C(F)(F)F)c1 | 6.81
10 | CC(C)CN1CCCC2(CCN(c3ccccn3)C2)C1.O=C(O)C(F)(F)F (stereo unspecified) | 0.9995
11 | Cc1n[nH]c2c1C(c1ccc(O)c(Cl)c1)SCC(=O)N2 (stereo unspecified) | 5.211
12 | CCC1=N[C@@]2(CC[C@@H]3CN(CC)C[C@@H]32)C(=O)N1C | 107.7
13 | Cc1noc(C)c1CN1C(=O)[C@H]2CC[C@@H]1CN(Cc1nccs1)C2 | -3.876
14 | Cc1ccc(CN2C[C@@H]3CN(c4ncc(F)cn4)C[C@@H]3C2)cc1.O=C(O)C(F)(F)F | 6.106
15 | CC(C)N(C)Cc1cncc2c1CCN(C1CCOCC1)C2.Cl.Cl.Cl | 97.34
16 | CCCN1CCN(C(=O)c2ccc(Cl)cn2)[C@H]2CS(=O)(=O)C[C@H]21 | 7.172
17 | Cc1ccc(C(=O)N2C[C@@H]3CCCO[C@@H]3[C@H](N3CCCC3)C2)cn1.O=C(O)C(F)(F)F.O=C(O)C(F)(F)F | -21.68
18 | CC(C)CNC(=O)N1CCOC2(CCNCC2)C1 | -1.344
19 | CO[C@H]1CN(CC2CCOCC2)[C@@H]2CCCO[C@H]12.O=C(O)C(F)(F)F | 117.1
20 | CCO[C@H]1CN(CC2CC2)[C@@H]2CCCO[C@H]12.O=C(O)C(F)(F)F | 109.7
21 | O=C(N1CCCO1)[C@@]12CCO[C@@H]1CCN(Cc1ccccn1)C2.O=C(O)C(F)(F)F.O=C(O)C(F)(F)F | 114.4
22 | Cc1ccc(N2CCCN(C(=O)c3cn(C)c4ccccc34)CC2)nn1 | 7.774
23 | CCn1ccnc1CN1CCCN(C(=O)Cc2csc(C)n2)CC1 | 120.7
24 | CCc1cc(CN(C)C(=O)CN2CC(c3ccccc3)CC2=O)on1 (stereo unspecified) | -7.018
25 | c1cc(CN2CCO[C@@H]3CNC[C@@H]32)co1 | -20.72
26 | O=C1NC[C@H]2CN(C3CCOCC3)CCN12 | -8.801
